Experiment [1] can be described thus: ATG_E_Box_CIS: Attagene CIS-FACTORIAL HepG2 Assay for human Enhancer Box (E-box) (AID 2282936). The settings on record: HepG2 E-box cis-reporter transcription, actives raise or lower the signal. Put shortly: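 DMSO served as negative control and baseline for bidirectional fitting. Human hepatoma HepG2 cells, transiently transfected with cis-reporter constructs, were dosed 24 h; reporter mRNA read by RT-PCR and capillary electrophoresis.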

Experiment [2] can be described thus: ATG_M_61_CIS: Attagene CIS-FACTORIAL HepG2 Assay for M61 Transcription Factor (Internal Marker) (AID 2282937). Particulars: HepG2 Attagene CIS-FACTORIAL M61 internal marker reporter; actives raise or lower the signal. Put shortly: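 This endpoint serves as an internal background control within a multiplexed HepG2 cis-reporter panel. Cells are exposed for 24 h; reporter mRNA is amplified, fluorescently labelled and sized by capillary electrophoresis, with DMSO as negative control.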

Experiment [3] can be described thus: ATG_EGR_CIS: Attagene CIS-FACTORIAL HepG2 Assay for human Early Growth Response 1 (EGR1) (AID 2282938). Particulars: HepG2 Attagene CIS-FACTORIAL EGR reporter mRNA; actives raise or lower the signal. The procedure, abridged: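 HepG2, transient MRTU transfection (cis promoters), 24 h compound. RNA → RT (oligo-dT) → PCR → 6-FAM labelling → HpaI cut → CE fluorescence. Bidirectional fit, DMSO baseline.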

The nature of experiment [4]: ATG_M_19_CIS: Attagene CIS-FACTORIAL HepG2 Assay for M19 Transcription Factor (Internal Marker) (AID 2282939). The settings on record: HepG2 Attagene CIS-FACTORIAL M19 internal marker reporter; actives raise or lower the signal. The procedure, abridged:
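Signals come from fluorescence of labelled reporter-specific PCR fragments resolved by capillary electrophoresis, following 24 h treatment of HepG2 cells transfected with cis-promoter reporter units; activity was fitted in both directions relative to DMSO.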

The nature of experiment [5]: ATG_ERE_CIS: Attagene CIS-FACTORIAL HepG2 Assay for Estrogen Response Element (ERE) (AID 2282940). Particulars: HepG2 ERE cis-reporter, Attagene RNA transcript; actives raise or lower the signal. The procedure, abridged: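 Fluorescence of capillary-separated, FAM-labelled reporter cDNA fragments indicates reporter mRNA levels in HepG2 cells exposed to chemicals for 24 h. Transient transfection with cis-regulated units; data fitted in both directions against DMSO.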

Experiment [6] is described as follows: ATG_Ets_CIS: Attagene CIS-FACTORIAL HepG2 Assay for human Erythroblast Transformation Specific (ETS) (AID 2282941). Particulars: HepG2 ETS cis-reporter transcription, actives raise or lower the signal. The procedure, abridged:
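Steps: transfect HepG2 with multiple reporter units; treat compound 24 h; isolate RNA, DNase-treat, reverse-transcribe; PCR-amplify, label with 6-FAM, digest with HpaI; separate by capillary electrophoresis. Activity fitted both directions versus DMSO.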

Experiment [7] deals with Hepatocyte nuclear factor 3-beta (Homo sapiens) (UniProt Q9Y261). The experiment in a line: ATG_FoxA2_CIS: Attagene CIS-FACTORIAL HepG2 Assay for human Forkhead box A2 (FOXA2) (AID 2282942). The settings on record: HepG2 cis-reporter transcription factor activity, 24 h; actives raise or lower the signal. The procedure, abridged:
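Cells: HepG2, transient multiplex reporter transfection. Exposure 24 h. Detection: reporter-specific RT-PCR, fluorescent labelling, restriction digest, capillary electrophoresis. Analysis: bidirectional curve fit, DMSO as negative control.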

The nature of experiment [8]: ATG_FoxO_CIS: Attagene CIS-FACTORIAL HepG2 Assay for human Forkhead box O (FoxO) (AID 2282943). Particulars: HepG2 Attagene cis-reporter, FoxO element, mRNA; actives raise or lower the signal. Put shortly: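 HepG2, transient MRTU transfection (cis element, endogenous TFs). Dose 24 h. TriZol RNA → oligo(dT) RT → PCR → 6-FAM primer extension → HpaI cut → CE. Gain/loss vs DMSO.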

Experiment [9] can be described thus: ATG_GATA_CIS: Attagene CIS-FACTORIAL HepG2 Assay for human GATA Binding Protein (AID 2282944). Particulars: HepG2 GATA cis-element reporter, Attagene multiplex mRNA; actives raise or lower the signal. The procedure, abridged:
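After transfecting HepG2 cells with multiple cis-regulated reporter units, chemicals are dosed for 24 h; isolated RNA undergoes RT-PCR and fluorescent labeling before capillary electrophoresis, with activity expressed against DMSO.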

Experiment [10] in a line: ATG_GLI_CIS: Attagene CIS-FACTORIAL HepG2 Assay for human Zinc Finger Protein GLI1 (AID 2282945). Particulars: HepG2, Attagene cis-factorial reporter mRNA, GLI element; actives raise or lower the signal. Put shortly:
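Bidirectional curve fits relative to DMSO, using reporter mRNA levels from RT-PCR plus capillary electrophoresis. Cells were HepG2 transiently carrying cis-regulated reporter constructs, harvested 24 h after dosing.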

Experiment [11] is described as follows: ATG_GRE_CIS: Attagene CIS-FACTORIAL HepG2 Assay for human Glucocorticoid Response Elements (GRE) (AID 2282947). Particulars: HepG2 GRE cis-reporter, Attagene multiplex mRNA; actives raise or lower the signal. The procedure, abridged: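 Assay uses human hepatoma HepG2 cells transfected with cis-promoter reporter units, exposed 24 h. mRNA from reporters detected by RT-PCR plus capillary electrophoresis; DMSO serves as negative control and baseline.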

Experiment [12] is described as follows: ATG_ISRE_CIS: Attagene CIS-FACTORIAL HepG2 Assay for human Interferon Regulatory Factor 1 (IRF1) binding to an Interferon-Stimulated Response Element (ISRE) (AID 2282948). The settings on record: HepG2 ISRE cis-reporter (Attagene), mRNA transcription readout; actives raise or lower the signal. The procedure, abridged: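 Transfected HepG2 (multiple reporter transcription units, cis elements) dosed 24 h. RNA → oligo(dT) RT → PCR → 6-FAM primer extension → HpaI → CE. DMSO = negative control/baseline.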

Experiment [13] can be described thus: ATG_M_32_CIS: Attagene CIS-FACTORIAL HepG2 Assay for M32 Transcription Factor (Internal Marker) (AID 2282949).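 Note: background control marker of the multiplexed CIS panel rather than a real target.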 Particulars: HepG2 Attagene cis-factorial M32 reporter, mRNA; actives raise or lower the signal. The procedure, abridged:
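Internal background marker read-out: RT-PCR/capillary electrophoresis fluorescence of reporter transcripts from transiently transfected HepG2 cells after 24 h chemical exposure. Activity fitted bidirectionally relative to DMSO negative control.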

Experiment [14] in a line: ATG_M_06_CIS: Attagene CIS-FACTORIAL HepG2 Assay for M06 Transcription Factor (Internal Marker) (AID 2282950). Particulars: HepG2 Attagene CIS-FACTORIAL M06 internal marker reporter; actives raise or lower the signal. Put shortly: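 HepG2 liver cells, 24 h exposure. Reporter transcripts from transfected cis-element constructs quantified by RT-PCR/capillary electrophoresis fluorescence. Bidirectional curve fit against DMSO.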

Experiment [15] addresses Hypoxia-inducible factor 1-alpha (Homo sapiens) (UniProt Q16665). The experiment in a line: ATG_HIF1a_CIS: Attagene CIS-FACTORIAL HepG2 Assay for human Hypoxia Inducible Factor 1 (HIF1A) (AID 2282951). Particulars: HepG2 Attagene cis-factorial HIF1a reporter transcription; actives raise or lower the signal. The procedure, abridged:
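HepG2, transient cis-reporter library, 24 h dosing. RNA → RT (oligo dT) → PCR → 6-FAM primer extension → HpaI → CE. Bidirectional curve fit vs DMSO.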

Experiment [16] is described as follows: ATG_MRE_CIS: Attagene CIS-FACTORIAL HepG2 Assay for human Metal Responsive Element (MRE) (AID 2282954). Particulars: HepG2 MRE cis-reporter transcription, Attagene multiplex; actives raise or lower the signal. Put shortly: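 After a 24 h chemical exposure, transiently transfected HepG2 cells yield RNA whose reporter sequences are amplified, FAM-labelled and sized by capillary electrophoresis. Curves are fitted bidirectionally relative to DMSO.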

Experiment [17] in a line: ATG_PBREM_CIS: Attagene CIS-FACTORIAL HepG2 Assay for human Phenobarbital-responsive Enhancer Module (PBREM) (AID 2282955). Particulars: HepG2 PBREM cis-reporter, Attagene multiplexed transcription; actives raise or lower the signal. Put shortly:
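HepG2, transient MRTU transfection, 24 h dosing; RNA → oligo(dT) RT → PCR → 6-FAM extension → HpaI → CE. Bidirectional fit vs DMSO.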

The target of experiment [18] is Heat shock factor protein 1 (Homo sapiens) (UniProt Q00613). Put plainly: ATG_HSE_CIS: Attagene CIS-FACTORIAL HepG2 Assay for human Heat Shock Transcription Factor 1 (HSE) (AID 2282953). Particulars: HepG2 HSE cis-reporter, Attagene RNA transcription; actives raise or lower the signal. The procedure, abridged: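 Endogenous transcription factor activity captured via cis-promoter reporter units transfected into HepG2; treatment lasted 24 h. Fluorescence intensity of reporter fragments analysed with bidirectional curve fitting, DMSO baseline.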
Heat shock factor protein 1 (Homo sapiens), sequence (Q00613 whole entry, looked up, the tested form may be a part): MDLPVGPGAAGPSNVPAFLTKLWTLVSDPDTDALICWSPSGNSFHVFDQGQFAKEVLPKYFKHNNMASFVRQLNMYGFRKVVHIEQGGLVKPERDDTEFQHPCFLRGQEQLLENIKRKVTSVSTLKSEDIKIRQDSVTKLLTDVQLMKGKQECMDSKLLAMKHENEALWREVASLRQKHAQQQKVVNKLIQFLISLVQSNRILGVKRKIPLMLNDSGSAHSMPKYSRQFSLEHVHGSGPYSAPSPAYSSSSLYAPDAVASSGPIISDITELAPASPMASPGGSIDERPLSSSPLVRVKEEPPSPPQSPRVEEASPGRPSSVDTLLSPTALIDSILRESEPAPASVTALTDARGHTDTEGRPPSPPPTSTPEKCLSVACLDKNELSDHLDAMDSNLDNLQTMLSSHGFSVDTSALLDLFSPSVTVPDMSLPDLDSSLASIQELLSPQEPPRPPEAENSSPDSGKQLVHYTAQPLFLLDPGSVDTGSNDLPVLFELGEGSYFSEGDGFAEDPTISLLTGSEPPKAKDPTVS

Experiment [19] deals with Hepatocyte nuclear factor 6 (Homo sapiens) (UniProt Q9UBC0). Put plainly: ATG_HNF6_CIS: Attagene CIS-FACTORIAL HepG2 Assay for human Hepatocyte Nuclear Factor 6 (HNF6) (AID 2282952). The settings on record: HepG2 Attagene cis-factorial HNF6 reporter transcription; actives raise or lower the signal. Put shortly:
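Cells are HepG2 carrying transiently transfected cis-promoter reporter units. Treatment lasts 24 h, after which reporter transcripts are reverse-transcribed, amplified, FAM-labelled and sized by capillary electrophoresis. DMSO serves as baseline.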

Experiment [20] addresses Bile acid receptor (Homo sapiens) (UniProt Q96RI1). The experiment in a line: ATG_IR1_CIS: Attagene CIS-FACTORIAL HepG2 Assay for human Nuclear Receptor Subfamily 1 Group H Member 4 (NR1H4), IR1 submotif (AID 2282946). Particulars: IR1 reporter transcription, actives raise or lower the signal. Put shortly: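 Cells (human HepG2) carry transiently transfected cis-promoter reporter transcription units. Compounds are incubated 24 h, total RNA is reverse-transcribed and amplified, and labelled fragments are resolved by capillary electrophoresis. Curves use DMSO as baseline.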

Activity calls are given as the source filed them. Rule for the calls: active = hit-call score of the fitted dose curve at least 0.9, where 1 is the maximum; inactive = score below 0.9.

Hepatocyte nuclear factor 3-beta (Homo sapiens), sequence (Q9Y261 whole entry, looked up): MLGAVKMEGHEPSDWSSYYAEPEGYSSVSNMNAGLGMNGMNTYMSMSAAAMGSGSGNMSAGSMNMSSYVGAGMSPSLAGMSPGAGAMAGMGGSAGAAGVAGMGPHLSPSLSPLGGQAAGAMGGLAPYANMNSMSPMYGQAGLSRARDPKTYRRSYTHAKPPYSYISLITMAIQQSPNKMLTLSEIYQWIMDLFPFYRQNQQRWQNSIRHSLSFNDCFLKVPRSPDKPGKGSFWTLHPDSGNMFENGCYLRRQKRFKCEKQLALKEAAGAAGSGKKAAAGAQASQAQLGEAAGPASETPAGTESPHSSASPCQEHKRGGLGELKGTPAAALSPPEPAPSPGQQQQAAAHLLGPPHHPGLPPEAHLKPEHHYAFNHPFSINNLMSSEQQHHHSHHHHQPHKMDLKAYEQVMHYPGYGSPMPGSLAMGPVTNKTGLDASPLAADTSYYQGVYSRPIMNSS
Hypoxia-inducible factor 1-alpha (Homo sapiens), sequence (Q16665 whole entry, looked up): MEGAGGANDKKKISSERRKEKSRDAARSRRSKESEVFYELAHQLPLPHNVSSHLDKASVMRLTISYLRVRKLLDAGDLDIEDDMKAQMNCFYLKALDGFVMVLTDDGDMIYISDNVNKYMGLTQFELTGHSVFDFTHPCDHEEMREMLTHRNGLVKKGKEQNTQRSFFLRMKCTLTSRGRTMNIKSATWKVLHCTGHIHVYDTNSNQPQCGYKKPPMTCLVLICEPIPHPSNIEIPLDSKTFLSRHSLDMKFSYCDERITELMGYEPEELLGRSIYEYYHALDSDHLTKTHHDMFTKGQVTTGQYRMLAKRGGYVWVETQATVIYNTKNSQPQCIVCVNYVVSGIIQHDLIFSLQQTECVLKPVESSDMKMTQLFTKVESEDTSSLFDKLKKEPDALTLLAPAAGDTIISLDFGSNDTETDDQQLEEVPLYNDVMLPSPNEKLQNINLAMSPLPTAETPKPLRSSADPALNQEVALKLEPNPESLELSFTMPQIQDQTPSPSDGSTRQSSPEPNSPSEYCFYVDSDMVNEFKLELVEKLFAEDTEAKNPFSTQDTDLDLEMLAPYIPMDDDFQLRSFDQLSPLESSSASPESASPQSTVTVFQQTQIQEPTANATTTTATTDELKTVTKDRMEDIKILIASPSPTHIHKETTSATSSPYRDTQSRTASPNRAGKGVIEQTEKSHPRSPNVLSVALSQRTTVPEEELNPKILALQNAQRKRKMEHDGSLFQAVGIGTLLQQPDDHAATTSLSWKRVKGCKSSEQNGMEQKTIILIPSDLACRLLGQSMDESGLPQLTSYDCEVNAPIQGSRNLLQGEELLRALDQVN
Hepatocyte nuclear factor 6 (Homo sapiens), sequence (Q9UBC0 whole entry, looked up): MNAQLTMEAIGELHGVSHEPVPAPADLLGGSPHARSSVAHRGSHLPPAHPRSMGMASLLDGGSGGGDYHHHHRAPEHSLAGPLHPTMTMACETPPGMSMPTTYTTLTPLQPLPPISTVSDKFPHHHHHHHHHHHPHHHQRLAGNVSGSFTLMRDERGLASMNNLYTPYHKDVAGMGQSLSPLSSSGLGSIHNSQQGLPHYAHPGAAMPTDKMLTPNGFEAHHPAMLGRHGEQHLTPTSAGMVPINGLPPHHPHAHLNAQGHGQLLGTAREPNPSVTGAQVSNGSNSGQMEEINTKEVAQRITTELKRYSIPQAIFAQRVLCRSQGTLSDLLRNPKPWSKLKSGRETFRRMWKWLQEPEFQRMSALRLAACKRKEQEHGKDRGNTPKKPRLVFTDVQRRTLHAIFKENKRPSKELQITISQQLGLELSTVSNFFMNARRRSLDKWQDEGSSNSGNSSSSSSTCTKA
Bile acid receptor (Homo sapiens), sequence (Q96RI1 whole entry, looked up, the tested form may be a part): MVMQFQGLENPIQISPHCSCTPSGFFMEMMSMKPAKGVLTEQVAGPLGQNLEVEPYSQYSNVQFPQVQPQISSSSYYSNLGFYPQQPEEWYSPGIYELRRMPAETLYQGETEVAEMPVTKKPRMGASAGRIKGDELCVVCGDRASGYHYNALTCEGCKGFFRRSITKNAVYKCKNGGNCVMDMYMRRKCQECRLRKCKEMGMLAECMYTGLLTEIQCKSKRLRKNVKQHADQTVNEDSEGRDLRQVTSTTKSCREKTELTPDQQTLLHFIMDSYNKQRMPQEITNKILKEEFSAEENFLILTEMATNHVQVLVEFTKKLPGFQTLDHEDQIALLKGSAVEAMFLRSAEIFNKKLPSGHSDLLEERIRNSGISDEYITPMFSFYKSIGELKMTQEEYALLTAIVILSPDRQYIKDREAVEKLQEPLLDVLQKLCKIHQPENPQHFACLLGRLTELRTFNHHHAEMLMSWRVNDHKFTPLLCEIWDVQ

In general, AC50 refers to the concentration at which the activity in the assay is half-maximal. Take `O=c1c2ccccc2oc2ccccc12`: the result in experiment [1], in [2], in experiment [3], in experiment [4], in experiment [6] and in experiment [7] was inactive. Further, the molecule was classed as inactive in [8], in experiment [9], in experiment [10], in [11], in [12] and in [13]. The result in [14], in [15], in experiment [16] and in experiment [17] was inactive. Also, in experiment [5], the half-maximal activity concentration (AC50) was 26.4 µM (active).
`O=C1CCC(=O)N1Cl`: the outcome in [1], in experiment [2], in experiment [3], in experiment [4], in experiment [5] and in experiment [6] was inactive. The outcome in [7], in [8], in experiment [9], in experiment [10], in [11] and in experiment [12] was inactive. In addition, the molecule was called inactive in experiment [13], in experiment [14], in experiment [15], in experiment [18], in experiment [16] and in experiment [17].
Take `CCCCCCCCCCOC(C)=O`: the outcome in experiment [1], in [2], in [3], in experiment [4], in [6] and in [7] was inactive. Besides, the molecule was classed as inactive in [8], in experiment [9], in [10], in experiment [11], in experiment [13] and in [14]. In addition, the call in experiment [15], in experiment [19], in experiment [18] and in experiment [16] was inactive. The AC50 in [5] was 8.88 µM (active).
Take `CCOc1ccc(N)c([N+](=O)[O-])c1`: the outcome in experiment [1], in experiment [2], in experiment [3], in experiment [4], in [5] and in experiment [6] was inactive. The molecule was called inactive in experiment [7], in [8], in experiment [10], in [12], in [13] and in experiment [14]. The call in experiment [15], in experiment [19], in [18], in experiment [16] and in experiment [17] was inactive.
`COC(=O)c1cc(Cl)ccc1[N+](=O)[O-]`: the outcome in experiment [1], in experiment [2], in experiment [3], in experiment [4], in experiment [6] and in experiment [7] was inactive. Moreover, the outcome in experiment [8], in experiment [9], in experiment [10], in experiment [11], in experiment [12] and in [13] was inactive. Also, the result in [14], in experiment [15], in experiment [19], in experiment [18], in [16] and in [17] was inactive.
Turning to `CCCCCCCCCCC=CC#N`, the result in experiment [1], in experiment [2], in experiment [3], in experiment [4], in experiment [5] and in [6] was inactive. The call in [7], in experiment [8], in experiment [10], in experiment [20], in experiment [12] and in experiment [13] was inactive. The result in experiment [14], in experiment [15], in [19], in experiment [16] and in [17] was inactive.
Regarding `CC(C)c1ccc(C#N)cc1`, the result in experiment [1], in experiment [2], in [3], in experiment [4], in experiment [6] and in experiment [7] was inactive. Besides, the molecule was called inactive in experiment [8], in experiment [9], in experiment [10], in experiment [11], in experiment [12] and in experiment [13]. For the same molecule, the molecule was classed as inactive in [14], in experiment [15], in [19], in experiment [18], in [16] and in experiment [17].
`C=CC=CC=CCCCCC`: the result in experiment [1], in experiment [2], in [3], in [4], in experiment [6] and in [7] was inactive. The molecule was classed as inactive in experiment [8], in experiment [9], in experiment [10], in experiment [11], in experiment [12] and in experiment [13]. For the same molecule, the result in [14], in experiment [15], in experiment [19], in experiment [18] and in [16] was inactive. The AC50 in experiment [20] is 40.4 µM (active).

(Values after PubChem BioAssay (EPA / NIEHS).)
